Results as given in PubChem BioAssay (Tox21).
“And” between values parts separate entries of the source, which are not always exact repeats. Equal entries are not always repeated. Inconclusive results are not listed. A call without a number means that no potency is given here. Where a structure was tested more than once in an assay, its records may differ in their call. The source made the active and inactive calls. Unless noted, the call rests on the fitted dose curve.

Experiments:
[1] = Nuclear factor erythroid 2-related factor 2/antioxidant responsive element (Nrf2/ARE) small molecule agonists: qHTS cell viability counter screen in human keratinocytes (AID 1919968; active means well fitted curve in the direction sought with a large enough effect in the repeat runs; an effect the other way counts as inactive or inconclusive; further: nearly all actives have a fitted effect of over 55% in size; further: potency means the concentration at half of the fitted maximal effect)
Method in brief: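 HaCaT ARE reporter line, 1,500 cells/well; 5 h settle, 37 C/5% CO2; cpd in DMSO pinned; 23 h exposure; CellTiter-Fluor, 1 h; fluorescence.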

[2] = molecular target: Gonadotropin-releasing hormone receptor (Homo sapiens) (UniProt P30968); test: Human gonadotropin-releasing hormone receptor (GnRHR) small molecule agonists, calcium flux assay in GnRHR-HEK293 cells (AID 1920063); further: nearly all actives have a fitted effect of over 35% in size
Gonadotropin-releasing hormone receptor (Homo sapiens), sequence (P30968 whole entry, looked up): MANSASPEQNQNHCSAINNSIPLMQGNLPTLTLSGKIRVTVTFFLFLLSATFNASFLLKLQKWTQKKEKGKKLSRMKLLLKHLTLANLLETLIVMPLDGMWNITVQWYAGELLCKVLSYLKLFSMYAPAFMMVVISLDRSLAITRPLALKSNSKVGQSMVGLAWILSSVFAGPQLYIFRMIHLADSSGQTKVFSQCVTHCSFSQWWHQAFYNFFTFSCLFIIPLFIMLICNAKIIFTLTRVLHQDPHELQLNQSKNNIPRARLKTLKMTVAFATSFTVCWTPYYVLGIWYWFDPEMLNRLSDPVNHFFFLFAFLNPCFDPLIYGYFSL
Method in brief: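 GnRHR-HEK293, 1500 cells/well, 18 h 37 C/5% CO2; Ca dye 1 h 37 C; cpd pinned (DMSO), agonist mode; kinetic FL 480/540, 3 min, 1 s reads; 15 conc, n=3.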

[3] = molecular target: KiSS-1 receptor (Homo sapiens) (UniProt Q969F8); test: Human kisspeptin (KISS1R) small molecule agonists, calcium flux assay in KISS1R-HEK293 cells (AID 1920064; active means well fitted curve in the direction sought with a large enough effect in the repeat runs; an effect the other way counts as inactive or inconclusive)
KiSS-1 receptor (Homo sapiens), sequence (Q969F8 whole entry, looked up): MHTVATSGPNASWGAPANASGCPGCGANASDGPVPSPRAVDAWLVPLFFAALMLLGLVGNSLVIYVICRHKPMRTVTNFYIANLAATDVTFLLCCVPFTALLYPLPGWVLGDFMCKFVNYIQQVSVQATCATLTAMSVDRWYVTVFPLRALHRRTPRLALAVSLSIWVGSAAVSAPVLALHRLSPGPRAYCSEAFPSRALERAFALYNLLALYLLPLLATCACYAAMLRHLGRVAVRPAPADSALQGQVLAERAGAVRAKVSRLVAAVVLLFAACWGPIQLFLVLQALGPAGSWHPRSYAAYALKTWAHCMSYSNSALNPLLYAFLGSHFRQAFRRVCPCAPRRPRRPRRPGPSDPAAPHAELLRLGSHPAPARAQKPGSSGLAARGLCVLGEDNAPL
Method in brief: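 Stable human KISS1R HEK293 line; 18 h plating, 37 C/5% CO2; calcium dye 1 h 37 C; compound pin transfer; kinetic fluorescence Ex/Em 480/540, 3 min.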

[4] = G protein-coupled receptor (GPCR) small molecule agonists, calcium flux assay: HEK293 wild type cell line counter screen (AID 1920065)
Method in brief: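 Kinetic fluorescence at Ex/Em 480/540, recorded every second over 3 min, served as the read-out after compound addition. Each compound was tested at 15 concentrations in triplicate on cells pre-loaded with calcium dye for 1 h.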

[5] = p53 small molecule agonists, cell-based qHTS assay with human liver microsomes (AID 1963577);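 further: p53 response element beta-lactamase reporter cells with liver microsomes plus NADPH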
Method in brief: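 HLM-supplemented p53RE-bla reporter assay: 16 h compound exposure at 37 C, microsomes and NADPH each 0.5 mg/mL final, read by fluorescence intensity.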

[6] = p53 small molecule agonists, cell-based qHTS assay with rat liver microsomes (AID 1963578)
Method in brief: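 Quantitative HTS of the Tox21 10K library: p53RE-bla cells, rat liver microsomes plus NADPH at 0.5 mg/mL final each, 16 h at 37 C, beta-lactamase fluorescence detection.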

[7] = p53 small molecule agonists, cell-based qHTS assay with human liver microsomes: qHTS cell viability counter screen (AID 1963579); further: nearly all actives have a fitted effect of over 45% in size
Method in brief: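 Viability of p53RE-bla cells is measured as CellTiter-Glo luminescence following a 16 h, 37 C incubation with compound, liver microsomes from human donors and NADPH.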

[8] = p53 small molecule agonists, cell-based qHTS assay with rat liver microsomes: qHTS cell viability counter screen (AID 1963580); further: nearly all actives have a fitted effect of over 45% in size; further: potency means the concentration at half of the fitted maximal effect
Method in brief: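 In HCT-116 cells carrying a p53 response element-bla reporter, compounds were metabolically activated in situ by rat liver microsomes with NADPH over 16 h. Cell ATP content then served as the cytotoxicity measure.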

[9] = p53 small molecule agonists, cell-based qHTS assay (AID 1963582; active means well fitted activation curve with a large enough effect in the signal ratio in the repeat runs, not every such curve was filed as active; the % refers to the signal ratio)
Method in brief: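 Reporter line: p53RE-bla. Pre-incubation 5 h, 37 C, 5% CO2; compound (DMSO, pin tool) 16 h, 37 C; B/G FRET substrate 2 h RT; fluorescence intensity read.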

[10] = molecular target: 5-hydroxytryptamine receptor 2A (Homo sapiens) (UniProt P28223); test: 5-hydroxytryptamine receptor 2A (HTR2A) small molecule antagonists, cell-based qHTS assay (AID 1963586); further: nearly all actives have a fitted effect of over 45% in size
5-hydroxytryptamine receptor 2A (Homo sapiens), sequence (P28223 whole entry, looked up): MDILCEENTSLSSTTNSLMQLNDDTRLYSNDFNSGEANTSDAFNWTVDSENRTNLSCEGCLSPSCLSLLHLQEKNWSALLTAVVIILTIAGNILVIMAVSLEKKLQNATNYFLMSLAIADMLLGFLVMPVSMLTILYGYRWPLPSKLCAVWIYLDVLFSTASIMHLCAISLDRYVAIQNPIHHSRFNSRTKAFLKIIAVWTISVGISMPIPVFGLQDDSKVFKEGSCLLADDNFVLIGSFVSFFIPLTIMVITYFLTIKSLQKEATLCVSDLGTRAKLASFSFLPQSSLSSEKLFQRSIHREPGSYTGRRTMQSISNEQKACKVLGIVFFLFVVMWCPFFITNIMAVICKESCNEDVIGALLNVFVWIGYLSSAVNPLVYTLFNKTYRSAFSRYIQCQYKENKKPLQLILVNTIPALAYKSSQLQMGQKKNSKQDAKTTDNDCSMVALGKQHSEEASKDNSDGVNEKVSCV
Method in brief: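 Antagonist-mode intracellular calcium assay: DOI (4 nM) added after 5 min compound pre-incubation at room temperature to dye-loaded HTR2A-CHO cells. Fluorescence followed for 3 min, sampled every second.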

[11] = molecular target: 5-hydroxytryptamine receptor 2A (Homo sapiens) (UniProt P28223); test: 5-hydroxytryptamine receptor 2A (HTR2A) small molecule agonists, cell-based qHTS assay (AID 1963587); further: nearly all actives have a fitted effect of over 30% in size; further: potency means the concentration at half of the fitted maximal effect
Method in brief: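 HTR2A-CHO cells, plated 18 h at 37 C/5% CO2, dye-loaded 1 h at 37 C; compounds in DMSO added by pin tool (agonist mode). Intracellular calcium flux read as kinetic fluorescence on FDSS over 2 min at 1 s intervals.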

[12] = molecular target: Muscarinic acetylcholine receptor M1 (Homo sapiens) (UniProt P11229); test: Cholinergic receptor muscarinic 1 (CHRM1) small molecule antagonists, cell-based qHTS assay (AID 1963588); further: nearly all actives have a fitted effect of over 40% in size; further: potency means the concentration at half of the fitted maximal effect
Muscarinic acetylcholine receptor M1 (Homo sapiens), sequence (P11229 whole entry, looked up): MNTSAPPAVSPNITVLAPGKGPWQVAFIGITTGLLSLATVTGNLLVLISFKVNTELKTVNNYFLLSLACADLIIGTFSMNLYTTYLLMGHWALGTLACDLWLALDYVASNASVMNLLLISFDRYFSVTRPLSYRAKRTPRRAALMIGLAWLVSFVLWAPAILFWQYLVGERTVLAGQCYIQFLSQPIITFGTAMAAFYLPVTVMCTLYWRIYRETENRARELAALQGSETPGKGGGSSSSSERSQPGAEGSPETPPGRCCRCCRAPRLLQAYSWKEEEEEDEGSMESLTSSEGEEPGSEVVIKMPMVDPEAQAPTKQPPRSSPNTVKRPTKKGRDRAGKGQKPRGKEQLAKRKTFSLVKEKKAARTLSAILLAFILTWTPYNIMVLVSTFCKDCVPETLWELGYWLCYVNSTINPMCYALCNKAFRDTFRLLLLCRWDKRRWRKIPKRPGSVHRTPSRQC
Method in brief: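 CHRM1-CHO calcium-flux assay, antagonist mode. Cells were seeded 18 h, dye-loaded 1 h at 37 C and given compound for 5 min at RT, then acetylcholine was added at 50nM. FDSS fluorescence was read 3 min; 15 concentrations, three runs.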

[13] = molecular target: Muscarinic acetylcholine receptor M1 (Homo sapiens) (UniProt P11229); test: Cholinergic receptor muscarinic 1 (CHRM1) small molecule agonists, cell-based qHTS assay (AID 1963589); further: nearly all actives have a fitted effect of over 35% in size
Method in brief: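 Human M1 in stable CHO line; 18 h plating, 1 h dye load 37 C; cpd added (agonist mode); Ca2+ fluorescence kinetic read, 1 s intervals; 15 conc, 3 runs.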

[14] = cAMP Responsive Elements (CRE) small molecule agonists, cell-based qHTS assay (AID 1963590)
Method in brief: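 HEK 293T CRE-bla, 2,000 cells/well, 18 h preincubation 37 C/5% CO2; cpds (DMSO) pinned, 3 h; LiveBLAzer B/G FRET substrate, 2 h RT.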

[15] = cAMP Responsive Elements (CRE) small molecule antagonists, cell-based qHTS assay (AID 1963591; active means well fitted inhibition curve with a large enough effect in the signal ratio in the repeat runs, not every such curve was filed as active; the % refers to the signal ratio)
Method in brief: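 Beta-lactamase reporter read by FRET substrate (LiveBLAzer B/G) after 2 h at room temperature. CRE-bla HEK293T cells had received compound plus 0.25 uM (final) NKH477 for 3 h at 37 °C.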

[16] = molecular target: Beta-2 adrenergic receptor (Homo sapiens) (UniProt P07550); test: Adrenergic beta2 receptor (ADRB2) small molecule antagonists, cell-based qHTS assay (AID 1963592); further: series mostly up to about 92 µM; nearly all actives have a fitted effect of over 50% in size
Beta-2 adrenergic receptor (Homo sapiens), sequence (P07550 whole entry, looked up): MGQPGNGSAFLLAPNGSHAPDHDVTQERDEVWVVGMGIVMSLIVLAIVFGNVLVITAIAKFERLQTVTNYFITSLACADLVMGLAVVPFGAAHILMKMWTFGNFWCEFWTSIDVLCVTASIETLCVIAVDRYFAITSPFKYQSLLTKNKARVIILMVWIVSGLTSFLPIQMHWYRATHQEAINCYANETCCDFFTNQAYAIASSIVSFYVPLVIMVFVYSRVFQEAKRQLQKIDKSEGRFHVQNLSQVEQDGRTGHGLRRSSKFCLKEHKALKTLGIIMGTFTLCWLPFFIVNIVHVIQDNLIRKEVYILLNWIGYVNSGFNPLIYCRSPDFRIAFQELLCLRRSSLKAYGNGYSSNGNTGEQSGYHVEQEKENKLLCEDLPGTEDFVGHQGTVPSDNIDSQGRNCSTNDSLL
Method in brief: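 Cells (CHO, stable ADRB2 overexpression) incubated 18-20hr at 37C; compounds added from DMSO; agonist mix (1nM isoproterenol, 100uM IBMX, 25uM Ro-20-1724) added; 0.5hr RT; d2-cAMP and anti-cAMP-cryptate added; 1hr RT; 665/615 nm read.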

[17] = molecular target: Beta-2 adrenergic receptor (Homo sapiens) (UniProt P07550); test: Adrenergic beta2 receptor (ADRB2) small molecule agonists, cell-based qHTS assay (AID 1963593);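 further: CHO cells stably overexpressing human ADRB2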
Method in brief: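 CHO cells stably over-expressing ADRB2 were plated overnight at 37C, then dosed with compounds plus a stimulation mix containing 100uM IBMX and 25uM Ro-20-1724 for 0.5hr at room temperature. cAMP was measured by HTRF competition, 1hr.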

[18] = molecular target: D(2) dopamine receptor (Homo sapiens) (UniProt P14416); test: Dopamine D2 receptor (DRD2) small molecule agonists, cell-based qHTS assay (AID 1963594); further: nearly all actives have a fitted effect of over 35% in size
D(2) dopamine receptor (Homo sapiens), sequence (P14416 whole entry, looked up): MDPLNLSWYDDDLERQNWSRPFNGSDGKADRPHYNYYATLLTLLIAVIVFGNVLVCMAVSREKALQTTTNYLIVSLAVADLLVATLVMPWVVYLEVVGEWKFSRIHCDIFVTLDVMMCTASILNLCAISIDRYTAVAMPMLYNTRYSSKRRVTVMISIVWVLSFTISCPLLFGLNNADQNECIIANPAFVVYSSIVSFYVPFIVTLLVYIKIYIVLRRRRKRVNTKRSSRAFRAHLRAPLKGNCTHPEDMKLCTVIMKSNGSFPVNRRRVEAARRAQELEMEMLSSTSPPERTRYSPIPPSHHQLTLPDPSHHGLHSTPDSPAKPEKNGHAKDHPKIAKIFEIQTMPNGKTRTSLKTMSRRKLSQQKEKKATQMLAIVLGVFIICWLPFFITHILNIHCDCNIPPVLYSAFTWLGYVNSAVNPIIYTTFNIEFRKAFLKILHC
Method in brief: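 HEK293 cells stably expressing DRD2 were cultured 24 h at 37 C, then given Ro20-1724 (0.1 mM final) and compounds for 10 min at room temperature. NKH477 (200nM) was then added for 30 min. cAMP was read by HTRF.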

[19] = molecular target: D(2) dopamine receptor (Homo sapiens) (UniProt P14416); test: Dopamine D2 receptor (DRD2) small molecule antagonists, cell-based qHTS assay (AID 1963595; active means well fitted inhibition curve with a large enough effect in the signal ratio in the repeat runs, with a control signal flat; the % refers to the signal ratio; further: potency means the concentration at half of the fitted maximal effect)
Method in brief: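 Readout: HTRF cAMP, cAMP-d2 competing with cellular cAMP for anti-cAMP cryptate, read after 1 h. Cells: DRD2-HEK293. Conditions: 0.1 mM Ro20-1724, 12 nM quinpirole, 200 nM NKH477, 30 min RT.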

[20] = p53 small molecule agonists, cell-based qHTS assay: qHTS cell viability counter screen (AID 1963581); further: nearly all actives have a fitted effect of over 45% in size; further: potency means the concentration at half of the fitted maximal effect
Method in brief: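 HCT-116 p53RE-bla cells, 4,000/well, plated 5 h before compound pin transfer; 16 h at 37 C; bla substrate 2 h RT; then CellTiter-Glo, 30 min RT, luminescence.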

Structure (SMILES)	Potency [1]	Potency [2]	Potency [3]	Potency [4]	Potency [5]	Potency [6]	Potency [7]	Potency [8]	Potency [9]	Potency [10]	Potency [11]	Potency [12]	Potency [13]	Potency [14]	Potency [15]	Potency [16]	Potency [17]	Potency [18]	Potency [19]	Potency [20]
CC1(C)OC(=O)NC1=O	inactive	inactive	inactive	inactive	inactive	inactive	inactive	inactive	inactive	inactive	inactive	inactive	inactive	inactive	inactive	inactive	inactive	inactive	inactive	
O=S(=O)(O)NC1CCCCC1	inactive	inactive	inactive	inactive			inactive	inactive		inactive	inactive	inactive	inactive	inactive	inactive	inactive		inactive	inactive	inactive
Cc1ccccc1C=O	inactive	inactive	inactive	inactive	inactive	inactive	inactive	inactive	inactive	inactive	inactive	inactive	inactive	inactive	inactive	inactive	inactive	inactive	inactive	
CNNCc1ccc(C(=O)NC(C)C)cc1	inactive	inactive	inactive	inactive	inactive	inactive	inactive	inactive						inactive	inactive	inactive	inactive	inactive		inactive
CC(O)COc1ccccc1 (centres undefined)	inactive		inactive	inactive	inactive	inactive	inactive	inactive	inactive	inactive	inactive	inactive	inactive	inactive	inactive	inactive	inactive	inactive	inactive	inactive
NC1CCCCC1	inactive	inactive	inactive	inactive			inactive	inactive		inactive	1.96 µM (active) and inactive	inactive and 4.7 nM (active)	inactive	inactive	inactive	inactive	inactive	inactive	inactive	inactive
C/C=C(C)/C=C/C=C(C)C	inactive	inactive			inactive	inactive	inactive	inactive	inactive	inactive		inactive	inactive	inactive	inactive	inactive	inactive	inactive		inactive
CCCCCCCCCCCCCCCCCC(=O)OCC(O)CO (centres undefined)	inactive	inactive	inactive	inactive			inactive	inactive		inactive	inactive	inactive	inactive	inactive	inactive	inactive	inactive		inactive	inactive
CCCCOC(=O)c1ccc(O)cc1	inactive	inactive	inactive	inactive		inactive	inactive	inactive	inactive	inactive	inactive	inactive	inactive	inactive	inactive	inactive		inactive	inactive	inactive
CC/C(=C(\c1ccccc1)c1ccc(OCCN(C)C)cc1)c1ccccc1	24.3 µM (active) [middle of 5 runs]	inactive	inactive	inactive	inactive		inactive	1.83 µM (active) and 28.8 µM (active) and inactive						inactive	inactive			inactive	38.9 µM (active) and 61.1 µM (active)	inactive and 51.3 µM (active)
C/C=C/C=C/C(=O)O	inactive	inactive	inactive	inactive			inactive	inactive		inactive	inactive	inactive			inactive	inactive		inactive	inactive	inactive
CN1C(C(=O)Nc2ccccn2)=C(O)c2ccccc2S1(=O)=O	inactive	inactive	inactive	inactive		inactive	inactive	inactive	inactive					inactive	inactive	inactive		inactive		inactive
CC(COc1ccccc1)N(CCCl)Cc1ccccc1 (centres undefined)	inactive	inactive	inactive	inactive		inactive	inactive	inactive	inactive		inactive	inactive	inactive	inactive	inactive	inactive	inactive		inactive	
COc1cc(O)c(C(=O)c2ccccc2)cc1S(=O)(=O)O	inactive	inactive	inactive	inactive				inactive		inactive	inactive	inactive	inactive	inactive	inactive	inactive	inactive	inactive	inactive	inactive
CC1(C)NC(=O)N(c2ccc([N+](=O)[O-])c(C(F)(F)F)c2)C1=O	inactive	inactive	inactive	inactive	inactive	inactive	inactive	inactive	inactive	inactive	inactive	inactive	inactive	inactive	inactive	inactive	inactive	inactive	inactive	
O=C(O)c1ccccc1	inactive		inactive	inactive			inactive	inactive							inactive	inactive	inactive	inactive		inactive
